Data taken from PubChem BioAssay (EPA / NIEHS).
“And” between values parts separate entries of the source, which are not always exact repeats. Identical values can stand only once. Records with an inconclusive call do not appear. A structure can be active in one record and inactive in another. The source made the active and inactive calls. How the source made its calls, unless noted: active means hit-call score of the fitted dose curve at least 0.9, where 1 is the maximum; inconclusive means response in the unintended direction; inactive means score below 0.9.

Experiments:
[1] = molecular target: Nuclear receptor subfamily 1 group I member 2 (Homo sapiens) (UniProt O75469); test: NVS_NR_hPXR: NovaScreen (NVS) Nuclear Receptor Binding Assay for human Pregnane X Receptor (PXR) (AID 2283365);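 further: a drop in FRET signal versus DMSO baseline means the compound binds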
In short: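 Binding was measured by time-resolved fluorescence resonance energy transfer after a 2 h exposure of extracted human PXR protein without cells. Compounds were first tested at 25 uM in duplicate, with concentration series for actives; DMSO defined baseline.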

[2] = molecular target: Estrogen receptor beta (Homo sapiens) (UniProt Q92731); test: OT_ER_ERbERb_1440: Odyssey Thera (OT) 24-hour HEK293T Protein-Complementation Assay for Estrogen Receptor-beta/-beta Homodimer (AID 2283380);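 further: fluorescence gain from ER beta LBD homodimer complementation read by laser scanning cytometry; scored as signal increase over DMSO baseline for both agonists and antagonists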
In short: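 Fluorescence increase, nuclear for agonists or whole-cell for antagonists, relative to DMSO vehicle, quantified by laser scanning cytometer after fixation and Draq5 staining. Readout from 24 h treatment of HEK293T cells carrying complementation-paired ER beta LBD (aa 310-547).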

[3] = molecular target: Estrogen receptor (Homo sapiens) (UniProt P03372); test: OT_ERa_GFPERaERE_0480: Odyssey Thera (OT) 8-hour HeLa Transcription Induction Assay for Estrogen Receptor (AID 2283381; active means hit-call score of the fitted dose curve at least 0.9, where 1 is the maximum; inactive means score below 0.9)
In short: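 Fluorescence microscopy with high-content image analysis measures ERE-driven GFP induction in HeLa cells at 8 h post-dose. Increases fitted against DMSO baseline.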

[4] = molecular target: Estrogen receptor (Homo sapiens) (UniProt P03372); test: OT_ERa_GFPERaERE_0120: Odyssey Thera (OT) 2-hour HeLa Transcription Induction Assay for Estrogen Receptor (AID 2283382)
In short: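 Fluorescence-microscopy images of the GFP-ERα/ERE reporter, scored by high-content image algorithms, give the readout. HeLa exposure lasted 2 h, and only signal increase over DMSO was fitted.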

[5] = molecular target: Retinoic acid receptor RXR-alpha (Homo sapiens) (UniProt P19793); test: OT_NURR1_NURR1RXRa_0480: Odyssey Thera (OT) 8-hour HEK293T Protein Complementation Assay for Nurr1/retinoid X receptor (RXR) (AID 2283385)
In short: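 Interaction of Nurr1 with RXRα read as reconstituted reporter fluorescence in a HEK293T fragment-complementation system, 8 h post-treatment; increase over DMSO baseline analysed.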

[6] = molecular target: Peroxisome proliferator-activated receptor gamma (Homo sapiens) (UniProt P37231); test: OT_PPARg_PPARgSRC1_0480: Odyssey Thera (OT) 8-hour Protein-Complementation Assay for Peroxisome Proliferator-activated Receptor Gamma / SRC-1 Co-activator (AID 2283387);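 further: nuclear to cytoplasmic split Venus YFP fluorescence ratio reporting PPARg SRC-1 interaction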
In short: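 Split-YFP (IFP1/IFP2) PPARg/SRC-1 reporter, HEK293T, 37 °C, 5% CO2; 8 h compound; formaldehyde fix + Draq5; high-content imaging, N/C ratio, ≥350 cells/image, positive direction vs DMSO.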

[7] = molecular target: Peroxisome proliferator-activated receptor gamma (Homo sapiens) (UniProt P37231); test: OT_PPARg_PPARgSRC1_1440: Odyssey Thera (OT) 24-hour Protein-Complementation Assay for Peroxisome Proliferator-activated Receptor Gamma/ SRC-1 Co-activator (AID 2283388);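 further: nuclear to cytoplasmic ratio of reconstituted Venus YFP fluorescence in fixed imaged cells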
In short: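 Transient HEK293T, YFP fragments 1-158/159-239 (mutant IFP1/IFP2) fused to PPARg/SRC-1; 24 h dosing; fix 4% formaldehyde, Draq5; Opera imaging 488/635 nm; N/C ratio, gain vs DMSO.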

[8] = molecular target: Peroxisome proliferator-activated receptor gamma (Homo sapiens) (UniProt P37231); test: NVS_NR_hPPARg: NovaScreen (NVS) Nuclear Receptor Binding Assay for human Peroxisome Proliferator-activated Receptor gamma (PPARg) (AID 2283370)
In short: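 Fluorescence polarization measures competitive binding to extracted PPARg in a cell-free format. Reading is taken at 2 h; activity is signal loss relative to DMSO. Screening at 25 uM in duplicate preceded confirmatory dose series.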

[9] = molecular target: mouse Estrogen Receptor alpha (Era), Esr1 (gene 13982) (UniProt P19785); test: NVS_NR_mERa: NovaScreen (NVS) Nuclear Receptor Binding Assay for mouse Estrogen Receptor alpha (Era) (AID 2283378);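 further: hit means loss of bound radioligand signal relative to DMSO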
In short: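 Test chemicals competed against a specific radioligand for binding to cell-free mouse Era. Duplicate wells at 25 uM were read 18 hours later by filter-based radiodetection, with loss of signal against DMSO scored as activity.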

[10] = molecular target: Retinoic acid receptor RXR-alpha (Homo sapiens) (UniProt P19793); test: OT_NURR1_NURR1RXRa_1440: Odyssey Thera (OT) 24-hour HEK293T Protein Complementation Assay for Nurr1/retinoid X receptor (RXR) (AID 2283386)
In short: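 Gain in fluorescence, fitted relative to DMSO, reflects Nurr1–RXRα association in HEK293T cells after 24 h dosing. Bait and prey are each linked to a reporter-protein fragment that reassembles on interaction.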

[11] = tested on: guinea pig Dopamine Transporter (DAT), gene 100714898; test: NVS_TR_gDAT: NovaScreen (NVS) Transporter Assay for guinea pig Dopamine Transporter (DAT) (AID 2283369);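 further: active compounds lower bound radioligand signal relative to DMSO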
In short: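 Test chemicals were incubated 2 h with guinea pig striatal membranes and a radioligand; bound label was separated by filtration and counted. Screening ran at 25 uM, followed by concentration-response testing to a 50 uM maximum.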

[12] = tested on: rat Norepinephrine Transporter (NET), gene 83511; test: NVS_TR_rNET: NovaScreen (NVS) Transporter Assay for rat Norepinephrine Transporter (NET) (AID 2283373)
In short: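 Competitive radioligand displacement at the rat NET using forebrain membrane preparations, 1 h incubation, filter-based scintillation readout. Primary testing in duplicate at a single 25 uM concentration; confirmed actives retested across concentrations.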

[13] = molecular target: human Dopamine Transporter (DAT), SLC6A3 (gene 6531) (UniProt Q01959); test: NVS_TR_hDAT: NovaScreen (NVS) Transporter Assay for human Dopamine Transporter (DAT) (AID 2283374);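 further: activity means loss of bound radioligand signal relative to DMSO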
In short: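 Duplicate single-point screening at 25 uM preceded concentration-series follow-up of actives. Binding was measured by competitive displacement of a radioligand from DAT protein, filter-counted by scintillation 1 h after dosing. Decrease relative to DMSO taken as activity.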

[14] = molecular target: rat Serotonin Transporter (SERT), Slc6a4 (gene 25553) (UniProt P31652); test: NVS_TR_rSERT: NovaScreen (NVS) Transporter Assay for rat Serotonin Transporter (SERT) (AID 2283375)
In short: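 Steps: rat forebrain membranes dosed with chemical (25 uM duplicate primary; concentration series for actives); 1 h incubation; labelled ligand bound, filtered, counted by scintillation. Activity scored as signal loss vs DMSO.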

[15] = molecular target: human Norepinephrine Transporter (NET), SLC6A2 (gene 6530) (UniProt P23975); test: NVS_TR_hNET: NovaScreen (NVS) Transporter Assay for human Norepinephrine Transporter (NET) (AID 2283377);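 further: cell-free membrane protein extracted from CHO cells expressing human NET; displacement of radioligand from human NET seen as loss of scintillation signal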
In short: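 Single-concentration duplicate screen at 25 uM, then concentration-response for actives; displacement of specific radioligand from human NET in CHO membrane extracts, filter-based scintillation detection at 1 h relative to DMSO.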

[16] = CEETOX_H295R_11DCORT: CeeTox H295R High-throughput Steroidogenesis Assay for 11-Deoxycortisol (11DCORT) (AID 2283432; active means hit-call score of the fitted dose curve at least 0.9, where 1 is the maximum; inactive means score below 0.9;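 on AC50: human adrenal H295R cells prestimulated with 10 µM forskolin for 48 h; 11-deoxycortisol secreted into the medium measured by LC-MS/MS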); settings: actives raise or lower the signal
In short: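 Steroidogenesis in human H295R cells: 48 h chemical exposure after forskolin priming, 11-deoxycortisol measured by LC-MS/MS.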

[17] = molecular target: Bile acid receptor (Homo sapiens) (UniProt Q96RI1); test: OT_FXR_FXRSRC1_1440: Odyssey Thera (OT) 24-hour HEK293T Protein-Complementation Assay for Farnesoid X receptor/SRC-1 Co-activator (AID 2283384)
In short: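 Protein-fragment complementation: FXR and SRC-1 fused to reporter fragments that reassemble on interaction, read by fluorescence intensity. Human HEK293T cells measured 24 h post-dose; positive-direction fit versus DMSO.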

[18] = molecular target: guinea pig Sigma Receptor, Non-selective Binding, SIGMAR1 (gene 100135589) (UniProt Q60492); test: NVS_OR_gSIGMA_NonSelective: NovaScreen (NVS) Nuclear Receptor Binding Assay for guinea pig Sigma Receptor, Non-selective Binding (AID 2283367)
In short: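 Guinea pig brain membrane sigma sites were labelled with a radioligand, and bound radioactivity was counted after filtration 1 h post-dose. Compounds were screened at 25 uM in duplicate, then retested as concentration series when active.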

Measured: AC50

Sequence of Nuclear receptor subfamily 1 group I member 2 (Homo sapiens) (O75469 whole entry, looked up): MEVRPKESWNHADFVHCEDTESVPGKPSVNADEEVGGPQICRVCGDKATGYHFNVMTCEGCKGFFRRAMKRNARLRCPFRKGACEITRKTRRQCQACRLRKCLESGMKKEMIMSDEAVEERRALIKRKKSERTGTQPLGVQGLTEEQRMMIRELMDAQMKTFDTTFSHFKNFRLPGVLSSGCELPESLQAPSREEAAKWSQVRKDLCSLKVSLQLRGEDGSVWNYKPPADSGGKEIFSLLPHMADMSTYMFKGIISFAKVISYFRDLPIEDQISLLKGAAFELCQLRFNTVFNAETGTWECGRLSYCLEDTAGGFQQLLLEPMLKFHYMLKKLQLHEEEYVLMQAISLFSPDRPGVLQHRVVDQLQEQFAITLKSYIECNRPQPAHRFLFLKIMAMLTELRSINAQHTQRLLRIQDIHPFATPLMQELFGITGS
Sequence of human Dopamine Transporter (DAT), SLC6A3 (gene 6531) (Q01959 whole entry, looked up): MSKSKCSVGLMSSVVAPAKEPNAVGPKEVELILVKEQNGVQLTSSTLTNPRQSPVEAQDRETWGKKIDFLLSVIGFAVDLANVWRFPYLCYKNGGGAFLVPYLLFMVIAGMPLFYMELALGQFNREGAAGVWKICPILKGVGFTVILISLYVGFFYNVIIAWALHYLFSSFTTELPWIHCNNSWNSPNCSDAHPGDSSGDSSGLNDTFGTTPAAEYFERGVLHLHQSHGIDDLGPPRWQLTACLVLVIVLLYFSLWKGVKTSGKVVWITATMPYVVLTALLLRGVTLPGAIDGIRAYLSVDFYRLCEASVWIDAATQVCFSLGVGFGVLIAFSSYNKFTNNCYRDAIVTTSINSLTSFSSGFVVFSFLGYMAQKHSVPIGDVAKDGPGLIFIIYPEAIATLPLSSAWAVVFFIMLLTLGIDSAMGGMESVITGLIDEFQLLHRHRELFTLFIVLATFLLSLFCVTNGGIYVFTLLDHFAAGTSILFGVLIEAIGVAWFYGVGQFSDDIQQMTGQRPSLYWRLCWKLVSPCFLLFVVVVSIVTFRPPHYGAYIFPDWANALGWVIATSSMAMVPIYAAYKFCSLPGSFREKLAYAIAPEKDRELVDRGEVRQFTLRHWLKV
Sequence of human Norepinephrine Transporter (NET), SLC6A2 (gene 6530) (P23975 whole entry, looked up): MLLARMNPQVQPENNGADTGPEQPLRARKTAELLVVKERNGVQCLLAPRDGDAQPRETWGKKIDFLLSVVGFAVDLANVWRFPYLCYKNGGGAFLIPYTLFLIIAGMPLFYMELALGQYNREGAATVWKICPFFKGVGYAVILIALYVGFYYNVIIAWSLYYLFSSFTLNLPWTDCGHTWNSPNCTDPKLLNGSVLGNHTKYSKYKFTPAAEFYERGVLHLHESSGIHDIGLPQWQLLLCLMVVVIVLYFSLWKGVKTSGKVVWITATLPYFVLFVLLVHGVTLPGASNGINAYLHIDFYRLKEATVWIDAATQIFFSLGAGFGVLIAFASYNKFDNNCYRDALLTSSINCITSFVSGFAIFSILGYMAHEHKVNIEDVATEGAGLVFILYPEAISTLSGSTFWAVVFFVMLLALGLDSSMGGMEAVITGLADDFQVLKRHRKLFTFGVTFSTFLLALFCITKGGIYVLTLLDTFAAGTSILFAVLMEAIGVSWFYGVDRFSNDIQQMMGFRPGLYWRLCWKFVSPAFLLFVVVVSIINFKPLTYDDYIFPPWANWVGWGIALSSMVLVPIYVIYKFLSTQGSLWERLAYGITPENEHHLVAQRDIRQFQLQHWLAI
Sequence of Estrogen receptor (Homo sapiens) (P03372 whole entry, looked up): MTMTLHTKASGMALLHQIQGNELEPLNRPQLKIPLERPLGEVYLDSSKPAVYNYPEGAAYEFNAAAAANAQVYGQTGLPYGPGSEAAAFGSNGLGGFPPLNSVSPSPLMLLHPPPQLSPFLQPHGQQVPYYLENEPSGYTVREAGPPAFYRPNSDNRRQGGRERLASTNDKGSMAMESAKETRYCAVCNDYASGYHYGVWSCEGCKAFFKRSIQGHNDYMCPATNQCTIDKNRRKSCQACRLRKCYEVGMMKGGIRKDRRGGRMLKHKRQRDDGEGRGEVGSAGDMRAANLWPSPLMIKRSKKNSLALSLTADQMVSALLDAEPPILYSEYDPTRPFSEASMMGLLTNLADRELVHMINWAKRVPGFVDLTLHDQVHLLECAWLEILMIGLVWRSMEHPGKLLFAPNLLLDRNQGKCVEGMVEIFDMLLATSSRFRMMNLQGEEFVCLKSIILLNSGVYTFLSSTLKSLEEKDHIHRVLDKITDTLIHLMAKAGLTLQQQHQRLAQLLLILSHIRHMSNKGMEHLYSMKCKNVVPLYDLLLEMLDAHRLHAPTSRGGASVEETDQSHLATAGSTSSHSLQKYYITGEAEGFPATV
Sequence of Retinoic acid receptor RXR-alpha (Homo sapiens) (P19793 whole entry, looked up, the tested form may be a part): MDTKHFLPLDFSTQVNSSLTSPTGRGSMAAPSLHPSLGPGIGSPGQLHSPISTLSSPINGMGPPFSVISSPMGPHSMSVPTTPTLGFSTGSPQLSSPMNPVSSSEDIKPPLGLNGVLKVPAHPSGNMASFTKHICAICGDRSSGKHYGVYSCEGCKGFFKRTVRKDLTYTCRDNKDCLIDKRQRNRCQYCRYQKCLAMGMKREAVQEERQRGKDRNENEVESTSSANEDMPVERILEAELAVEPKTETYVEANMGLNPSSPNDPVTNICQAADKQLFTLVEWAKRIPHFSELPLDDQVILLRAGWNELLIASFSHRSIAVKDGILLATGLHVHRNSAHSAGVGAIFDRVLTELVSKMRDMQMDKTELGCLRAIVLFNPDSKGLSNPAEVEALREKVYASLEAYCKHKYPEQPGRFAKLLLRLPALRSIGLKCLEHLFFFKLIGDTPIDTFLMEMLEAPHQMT
Sequence of Estrogen receptor beta (Homo sapiens) (Q92731 whole entry, looked up, the tested form may be a part): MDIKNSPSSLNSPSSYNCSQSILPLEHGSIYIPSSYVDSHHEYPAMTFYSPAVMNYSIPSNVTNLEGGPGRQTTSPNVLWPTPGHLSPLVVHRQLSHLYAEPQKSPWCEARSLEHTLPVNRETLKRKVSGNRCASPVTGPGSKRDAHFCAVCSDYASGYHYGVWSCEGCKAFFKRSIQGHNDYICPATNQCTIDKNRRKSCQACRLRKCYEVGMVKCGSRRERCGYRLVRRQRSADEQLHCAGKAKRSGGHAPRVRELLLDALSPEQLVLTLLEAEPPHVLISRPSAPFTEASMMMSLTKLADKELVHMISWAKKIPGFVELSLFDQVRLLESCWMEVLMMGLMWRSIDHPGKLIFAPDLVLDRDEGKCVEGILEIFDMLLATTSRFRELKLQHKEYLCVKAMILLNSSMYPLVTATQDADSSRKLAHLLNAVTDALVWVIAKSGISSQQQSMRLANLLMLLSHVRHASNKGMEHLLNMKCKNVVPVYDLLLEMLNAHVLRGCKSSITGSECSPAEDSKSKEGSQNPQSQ
Sequence of Peroxisome proliferator-activated receptor gamma (Homo sapiens) (P37231 whole entry, looked up, the tested form may be a part): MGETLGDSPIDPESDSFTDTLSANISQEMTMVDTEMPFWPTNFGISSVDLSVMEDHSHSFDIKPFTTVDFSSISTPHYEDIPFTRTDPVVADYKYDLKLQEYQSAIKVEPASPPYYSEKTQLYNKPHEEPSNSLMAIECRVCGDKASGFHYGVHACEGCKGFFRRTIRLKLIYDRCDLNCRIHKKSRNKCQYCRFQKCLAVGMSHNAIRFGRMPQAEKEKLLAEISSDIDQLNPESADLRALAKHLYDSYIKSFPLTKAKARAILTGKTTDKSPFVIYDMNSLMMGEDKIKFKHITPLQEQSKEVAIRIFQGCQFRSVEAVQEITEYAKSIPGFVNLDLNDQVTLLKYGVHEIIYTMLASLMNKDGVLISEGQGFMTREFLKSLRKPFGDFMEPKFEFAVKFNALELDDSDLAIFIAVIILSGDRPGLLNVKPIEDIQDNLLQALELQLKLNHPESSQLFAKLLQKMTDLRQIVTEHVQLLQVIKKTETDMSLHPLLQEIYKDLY
Sequence of Bile acid receptor (Homo sapiens) (Q96RI1 whole entry, looked up, the tested form may be a part): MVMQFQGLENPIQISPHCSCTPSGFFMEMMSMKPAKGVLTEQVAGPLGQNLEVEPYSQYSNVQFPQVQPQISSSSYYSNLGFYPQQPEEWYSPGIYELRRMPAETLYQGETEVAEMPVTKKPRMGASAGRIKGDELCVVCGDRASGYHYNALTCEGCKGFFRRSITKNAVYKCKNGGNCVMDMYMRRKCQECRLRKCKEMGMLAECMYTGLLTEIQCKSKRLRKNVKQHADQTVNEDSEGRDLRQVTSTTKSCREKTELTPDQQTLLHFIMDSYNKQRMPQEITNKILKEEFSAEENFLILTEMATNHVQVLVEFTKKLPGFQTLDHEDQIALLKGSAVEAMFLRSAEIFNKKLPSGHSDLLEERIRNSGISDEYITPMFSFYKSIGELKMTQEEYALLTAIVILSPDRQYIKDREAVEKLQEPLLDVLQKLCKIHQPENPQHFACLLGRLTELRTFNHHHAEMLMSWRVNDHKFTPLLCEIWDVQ
Sequence of mouse Estrogen Receptor alpha (Era), Esr1 (gene 13982) (P19785 whole entry, looked up): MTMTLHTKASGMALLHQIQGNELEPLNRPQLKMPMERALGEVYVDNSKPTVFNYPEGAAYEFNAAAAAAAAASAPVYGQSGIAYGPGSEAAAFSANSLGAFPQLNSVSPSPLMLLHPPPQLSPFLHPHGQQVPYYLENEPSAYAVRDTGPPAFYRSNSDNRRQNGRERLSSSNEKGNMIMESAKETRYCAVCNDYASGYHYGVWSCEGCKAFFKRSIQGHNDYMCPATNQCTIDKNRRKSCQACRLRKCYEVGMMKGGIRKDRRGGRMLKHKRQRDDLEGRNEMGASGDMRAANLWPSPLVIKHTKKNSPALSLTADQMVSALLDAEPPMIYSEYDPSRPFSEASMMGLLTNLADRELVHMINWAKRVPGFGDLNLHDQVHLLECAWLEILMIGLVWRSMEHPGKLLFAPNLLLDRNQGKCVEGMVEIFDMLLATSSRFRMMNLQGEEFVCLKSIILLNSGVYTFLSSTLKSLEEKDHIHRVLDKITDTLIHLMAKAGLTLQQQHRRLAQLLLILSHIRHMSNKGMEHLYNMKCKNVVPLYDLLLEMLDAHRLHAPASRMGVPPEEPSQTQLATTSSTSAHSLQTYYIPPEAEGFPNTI

c1ccc2scnc2c1
inactive: [1] | [2] | [3] | [4] | [5] | [6] | [7]

CN1CCc2cccc3c2[C@H]1Cc1ccc(O)c(O)c1-3
active: [1] 0.26 µM | [9] 0.309 µM
inactive: [8] | [2] | [3] | [4] | [6] | [7]

NCCN1CCNCC1
inactive: [1] | [2] | [3] | [4] | [10] | [7]

[O-]/[N+](=N\O)c1ccccc1
inactive: [1] | [8] | [2] | [3] | [4] | [6] | [7]

C#C[C@]1(O)CC[C@H]2[C@@H]3CCc4cc(O)ccc4[C@H]3CC[C@@]21C
active: [11] 1.32 µM | [8] 15.6 µM | [12] 5.14 µM | [13] 0.463 µM | [14] 2.39 µM | [15] 514 nM and 517 nM and 623 nM | [10] 18.2 µM | [16] 0.364 µM
inactive: [8] | [10] | [6] | [7]

C=CC(O)CCCCC (centres undefined)
inactive: [1] | [10] | [6] | [7]

C[C@]12CC[C@@H]3c4ccc(O)cc4CC[C@H]3[C@@H]1CC[C@@H]2O
inactive: [1] | [8] | [10] | [6] | [7]
active: [11] 1.74 µM | [13] 0.17 µM | [16] 4.37 µM

CCCCCC(=O)O[C@]1(C(C)=O)CC[C@H]2[C@@H]3CCC4=CC(=O)CC[C@]4(C)[C@H]3CC[C@@]21C
inactive: [1] | [9] | [3] | [4] | [6] | [7]
active: [2] 12.6 µM | [17] 11.6 µM | [5] 11.9 µM | [10] 26.3 µM | [16] 13.3 µM

CCCCC/C=C\C=C\C(=O)OCC
inactive: [4] | [5] | [6] | [7]
active: [1] 9.24 µM | [2] 12.5 µM | [3] 95.6 µM | [17] 81 µM

CC(=O)Oc1c(C)c(C)c2c(c1C)CC[C@@](C)(CCC[C@H](C)CCC[C@H](C)CCCC(C)C)O2
inactive: [1] | [8] | [3] | [4] | [6] | [7]

CC/C(=C(\c1ccccc1)c1ccc(OCCN(C)C)cc1)c1ccccc1
inactive: [1] | [8] | [6] | [7] | [16]
active: [18] 0.491 µM | [11] 3.1 µM | [13] 6.98 µM | [15] 3.85 µM | [5] 11.5 µM | [10] 10.4 µM and 11.5 µM | [16] 0.136 µM
